In PubChem BioAssay (NCI):
This is part of a sample that, as a whole, favours compounds with a hit. Of some 83,000 tested, about 20% had one in any assay.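 Interpretation: 100, growth as untreated; towards 0, rising growth inhibition; 0, no net growth; 0 to -100, cell death. Compounds scoring below 10 were considered active.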 Activity calls are given as the source filed them.

Tests used:
Experiment in all cases: NCI-60 one-dose screen, 48 h (100 = growth as untreated, 0 = no growth, -100 = all killed)
HCT-15 colon = conditions: 10 µM unless noted
HT29 colon = conditions: 10 µM unless noted
SNB-75 CNS = conditions: 10 µM unless noted
SNB-19 CNS = conditions: 10 µM unless noted
U251 CNS = conditions: 10 µM unless noted
PC-3 prostate = conditions: 10 µM unless noted
SK-MEL-5 melanoma = conditions: 10 µM unless noted
UACC-62 melanoma = conditions: 10 µM unless noted
LOX IMVI melanoma = conditions: 10 µM unless noted
SK-MEL-28 melanoma = conditions: 10 µM unless noted
SK-MEL-2 melanoma = conditions: 10 µM unless noted
EKVX NSCLC = conditions: 10 µM unless noted
SN12C renal = conditions: 10 µM unless noted
UO-31 renal = conditions: 10 µM unless noted
TK-10 renal = conditions: 10 µM unless noted
ACHN renal = conditions: 10 µM unless noted
A498 renal = conditions: 10 µM
HL-60(TB) leukemia = conditions: 10 µM unless noted
CCRF-CEM leukemia = conditions: 10 µM unless noted

Measured: growth

CCCCCSC1C2C(=O)C(Br)=CC13CCNc1c(O)c4c5c(c13)=[N+]2CCC=5C=N4 (centres undefined)
active: HCT-15 colon -47.6% | HT29 colon -31.8% | SNB-75 CNS -88.8% | SNB-19 CNS -65.5% | U251 CNS -73.3% | PC-3 prostate -0.922% | SK-MEL-5 melanoma -95.2% | UACC-62 melanoma -51.2% | LOX IMVI melanoma -71% | SK-MEL-28 melanoma -18.2% | SK-MEL-2 melanoma -54.8% | EKVX NSCLC -56.1% | SN12C renal -61.9% | UO-31 renal -66.9% | TK-10 renal -52.4% | ACHN renal -90.2% | HL-60(TB) leukemia -40.8% | CCRF-CEM leukemia -13.5%
inactive: A498 renal 12.2%

O=C(O)c1ccc([S-])cc1.[Au+].c1ccc(CN2[CH-]N(Cc3ccccc3)C(c3ccccc3)=C2c2ccccc2)cc1
active: HCT-15 colon -89.3% | HT29 colon -24.7% | SNB-75 CNS -9.88% | SNB-19 CNS -66.8% | U251 CNS -82.5% | PC-3 prostate -25.6% | SK-MEL-5 melanoma -92.9% | UACC-62 melanoma -51.6% | LOX IMVI melanoma -78.9% | SK-MEL-28 melanoma -20.2% | SK-MEL-2 melanoma -43.2% | EKVX NSCLC -52.9% | SN12C renal -67.8% | UO-31 renal -79.4% | TK-10 renal -61.7% | ACHN renal -65.7% | A498 renal -33.8% | CCRF-CEM leukemia 1.41%

CCOC(=O)CCN(C)C1=Nc2ccc(Cl)cc2C(c2ccccc2)=[N+]([O-])C1
inactive: HCT-15 colon 105% | HT29 colon 82% | SNB-75 CNS 99.5% | SNB-19 CNS 99.3% | U251 CNS 100% | PC-3 prostate 91% | SK-MEL-5 melanoma 100% | UACC-62 melanoma 93.4% | LOX IMVI melanoma 99.8% | SK-MEL-28 melanoma 121% | SK-MEL-2 melanoma 93.5% | EKVX NSCLC 102% | SN12C renal 98.5% | UO-31 renal 78.6% | TK-10 renal 91.4% | ACHN renal 110% | A498 renal 71.8% | HL-60(TB) leukemia 91.3% | CCRF-CEM leukemia 99.6%

CC[C@H](C)[C@@H]([C@@H](CC(=O)N1CCC[C@H]1[C@H](OC)[C@@H](C)C(=O)N[C@H](C)[C@@H](O)c1ccccc1)OC)N(C)C(=O)[C@@H](NC(=O)[C@@H](NC)C(C)C)C(C)C
active: HT29 colon 3.65% | U251 CNS 6.43% | SK-MEL-5 melanoma -37.6% | A498 renal -11.7% | HL-60(TB) leukemia -20.2%
inactive: HCT-15 colon 17.2% | SNB-75 CNS 39% | SNB-19 CNS 45.4% | PC-3 prostate 29.1% | UACC-62 melanoma 47.3% | LOX IMVI melanoma 19.6% | SK-MEL-28 melanoma 63.5% | SK-MEL-2 melanoma 41.8% | EKVX NSCLC 41.7% | SN12C renal 36.7% | UO-31 renal 40.6% | TK-10 renal 47.2% | ACHN renal 29.3% | CCRF-CEM leukemia 20.8%

O=[N+]([O-])c1c(Br)sc(Br)c1[N+](=O)[O-]
active: HCT-15 colon -13.9% | HT29 colon -58% | U251 CNS -31% | UACC-62 melanoma -1.09% | LOX IMVI melanoma -65.3% | SK-MEL-2 melanoma -20.9% | UO-31 renal -65.7% | TK-10 renal -78.3% | ACHN renal -56.4% | HL-60(TB) leukemia -11.2% | CCRF-CEM leukemia -18.9%
inactive: SNB-75 CNS 63.1% | SNB-19 CNS 76% | PC-3 prostate 67.5% | SK-MEL-5 melanoma 51.4% | SK-MEL-28 melanoma 57.3% | EKVX NSCLC 72.5% | SN12C renal 30% | A498 renal 111%

COC(=O)[C@@H](C)C[C@H](Cc1ccccc1)NC(=O)c1csc([C@@H](C[C@H](C(C)C)N(C)C(=O)[C@H](C)NC(=O)[C@H]2CCCN2C)OC(C)=O)n1
inactive: HCT-15 colon 57.7% | HT29 colon 11.5% | SNB-75 CNS 30.7% | SNB-19 CNS 51% | U251 CNS 24.8% | PC-3 prostate 36.4% | SK-MEL-5 melanoma 22.3% | UACC-62 melanoma 45.6% | LOX IMVI melanoma 38.4% | SK-MEL-28 melanoma 70.1% | SK-MEL-2 melanoma 43.8% | EKVX NSCLC 69.8% | SN12C renal 64.8% | UO-31 renal 71.8% | TK-10 renal 82.7% | ACHN renal 68.6% | A498 renal 53.4% | CCRF-CEM leukemia 18.7%
active: HL-60(TB) leukemia -21.2%

CCCCCCCCCCCCNC(c1ccccc1)C(O)c1ccccc1 (centres undefined)
inactive: HCT-15 colon 66.6% | HT29 colon 52% | SNB-75 CNS 106% | SNB-19 CNS 87.4% | U251 CNS 32% | PC-3 prostate 79.2% | SK-MEL-5 melanoma 96.7% | UACC-62 melanoma 96.7% | LOX IMVI melanoma 49.8% | SK-MEL-28 melanoma 97.4% | SK-MEL-2 melanoma 92.8% | EKVX NSCLC 92.6% | SN12C renal 68.5% | UO-31 renal 72% | TK-10 renal 98.8% | ACHN renal 67.4% | A498 renal 116% | HL-60(TB) leukemia 66.8% | CCRF-CEM leukemia 63.1%

CC1(C)N=C(N)N=C(N)N1c1cccc(CCCCc2ccc(Cl)c(S(=O)(=O)F)c2)c1
inactive: HCT-15 colon 66.6% | HT29 colon 12.5% | SNB-75 CNS 62.2% | SNB-19 CNS 45.9% | U251 CNS 35.3% | PC-3 prostate 24.1% | SK-MEL-5 melanoma 16.4% | UACC-62 melanoma 15.3% | LOX IMVI melanoma 16.5% | SK-MEL-28 melanoma 70.2% | SK-MEL-2 melanoma 52.3% | EKVX NSCLC 51.5% | SN12C renal 30.5% | UO-31 renal 92.4% | TK-10 renal 55.5% | ACHN renal 87.5% | A498 renal 86.1% | HL-60(TB) leukemia 18.8% | CCRF-CEM leukemia 28.1%

COC(=O)C1CCC(NC(=O)c2csc([C@@H](C[C@H](C(C)C)N(C)C(=O)[C@@H](NC(=O)[C@H]3CCCCN3C)C(C)C)OC(C)=O)n2)CC1 (some centres undefined)
active: HT29 colon -0.603% | U251 CNS 2.97% | SK-MEL-5 melanoma -27.7% | A498 renal -6.6% | HL-60(TB) leukemia -21.8%
inactive: HCT-15 colon 11.5% | SNB-75 CNS 61.6% | SNB-19 CNS 38.4% | PC-3 prostate 28.9% | UACC-62 melanoma 48.1% | LOX IMVI melanoma 21.5% | SK-MEL-28 melanoma 60% | SK-MEL-2 melanoma 28.6% | EKVX NSCLC 40.8% | SN12C renal 28.7% | UO-31 renal 60.8% | TK-10 renal 63.1% | ACHN renal 23.8% | CCRF-CEM leukemia 13%

COC(=O)[C@@H](C)C[C@H](Cc1ccccc1)NC(=O)c1csc([C@@H](C[C@H](C(C)C)N(C)C(=O)[C@@H](NC(=O)[C@H]2CCCCN2C)C(C(F)(F)F)C(F)(F)F)OC(C)=O)n1
inactive: HCT-15 colon 22.3% | HT29 colon 14.4% | SNB-75 CNS 14.9% | SNB-19 CNS 23.2% | PC-3 prostate 27.2% | UACC-62 melanoma 26.4% | LOX IMVI melanoma 13.5% | SK-MEL-28 melanoma 71.5% | SK-MEL-2 melanoma 34.5% | EKVX NSCLC 40.4% | SN12C renal 28.3% | UO-31 renal 33.1% | TK-10 renal 28.5% | ACHN renal 28.2%
active: U251 CNS 3.74% | SK-MEL-5 melanoma -18.5% | A498 renal -4.49% | HL-60(TB) leukemia -33.7% | CCRF-CEM leukemia 4.93%

CC(=O)O[C@H](C[C@H](C(C)C)N(C)C(=O)[C@@H](NC(=O)[C@H]1CCCCN1C)C(C)C)c1cccc(C(=O)N[C@@H](Cc2ccccc2)C[C@H](C)C(=O)O)n1
inactive: SNB-75 CNS 27.6% | SNB-19 CNS 22.4% | U251 CNS 10.9% | PC-3 prostate 26.4% | UACC-62 melanoma 36.3% | LOX IMVI melanoma 14.6% | SK-MEL-28 melanoma 65% | SK-MEL-2 melanoma 30.4% | EKVX NSCLC 37.3% | SN12C renal 22% | UO-31 renal 39.4% | TK-10 renal 69% | ACHN renal 35.3%
active: HCT-15 colon 9.65% | HT29 colon 2.72% | SK-MEL-5 melanoma -39.2% | A498 renal -13.2% | HL-60(TB) leukemia -38.1% | CCRF-CEM leukemia 5.5%

CC[C@H](C)[C@H](NC(=O)[C@H]1CCCCN1C)C(=O)N(C)[C@H](C[C@@H](O)c1nc(C(=O)N[C@@H](Cc2ccccc2)C[C@H](C)C(=O)O)cs1)C(C)C
active: HL-60(TB) leukemia 8.99%
inactive: HCT-15 colon 96.5% | HT29 colon 83.1% | SNB-75 CNS 59.7% | SNB-19 CNS 65.2% | U251 CNS 52.9% | PC-3 prostate 81.2% | SK-MEL-5 melanoma 63.7% | UACC-62 melanoma 41.1% | LOX IMVI melanoma 52.2% | SK-MEL-28 melanoma 82.8% | SK-MEL-2 melanoma 41.3% | EKVX NSCLC 91.5% | SN12C renal 90.5% | UO-31 renal 84.1% | TK-10 renal 91.9% | ACHN renal 106% | A498 renal 76.2% | CCRF-CEM leukemia 43.5%

COC(=O)[C@@H](C)C[C@H](Cc1ccccc1)NC(=O)c1nc([C@@H](C[C@H](C(C)C)N(C)C(=O)[C@@H](NC(=O)[C@H]2CCCN2C)C(C)C)OC(C)=O)sc1C
active: HT29 colon 2.1% | U251 CNS 5.39% | SK-MEL-5 melanoma -20.7% | A498 renal -2.29% | HL-60(TB) leukemia -33.5%
inactive: HCT-15 colon 13.4% | SNB-75 CNS 51.2% | SNB-19 CNS 42% | PC-3 prostate 17.2% | UACC-62 melanoma 46.6% | LOX IMVI melanoma 25.6% | SK-MEL-28 melanoma 65.6% | SK-MEL-2 melanoma 36.6% | EKVX NSCLC 45.4% | SN12C renal 31% | UO-31 renal 43.9% | TK-10 renal 13.6% | ACHN renal 19.6% | CCRF-CEM leukemia 10.3%

CC1(C)C(C(=O)c2cn(CCCCF)c3ccccc23)C1(C)C
inactive: HCT-15 colon 91.9% | HT29 colon 48.8% | SNB-75 CNS 96% | SNB-19 CNS 104% | U251 CNS 86% | PC-3 prostate 85% | SK-MEL-5 melanoma 92.1% | UACC-62 melanoma 88.4% | LOX IMVI melanoma 92.9% | SK-MEL-28 melanoma 116% | SK-MEL-2 melanoma 86.4% | EKVX NSCLC 88.7% | SN12C renal 103% | UO-31 renal 95.2% | TK-10 renal 102% | ACHN renal 115% | A498 renal 92.9% | HL-60(TB) leukemia 76% | CCRF-CEM leukemia 87.1%

CC(=O)O[C@H](C[C@H](C(C)C)N(C)C(=O)[C@@H](NC(=O)[C@H]1CCCCN1C)C(C)C)c1nc(C(=O)NC2CCC(C(=O)O)CC2)cs1 (some centres undefined)
active: SNB-75 CNS -1.9% | HL-60(TB) leukemia -22.2%
inactive: HCT-15 colon 70.6% | HT29 colon 17.7% | SNB-19 CNS 40.9% | U251 CNS 33.2% | PC-3 prostate 48.5% | SK-MEL-5 melanoma 49.8% | UACC-62 melanoma 28% | LOX IMVI melanoma 35.5% | SK-MEL-28 melanoma 71.4% | SK-MEL-2 melanoma 37.4% | EKVX NSCLC 57.8% | SN12C renal 13.4% | UO-31 renal 76.4% | TK-10 renal 73.8% | ACHN renal 86.8% | A498 renal 35.8% | CCRF-CEM leukemia 12.8%
